# Publication PMC5540273 (PLoS ONE, 2017)
# Like-named read-outs stand apart in the source and are kept apart here.
# Tests used:
# CSNK1G1 = settings: concentration: 1 μM, replicates: in singlicate; n = 1
# CSNK1G2 = settings: concentration: 1 μM, replicates: in singlicate; n = 1
# CSNK1G3 = settings: concentration: 1 μM, replicates: in singlicate; n = 1
# CSNK2A1 = settings: concentration: 1 μM, replicates: in singlicate; n = 1
# CSNK2A2 = settings: concentration: 1 μM, replicates: in singlicate; n = 1
# CTK = tested on: T1, CTK; settings: concentration: 1 μM, replicates: in singlicate; n = 1
# T1 construct: gene MATK
# DAPK1 = settings: concentration: 1 μM, replicates: in singlicate; n = 1
# DAPK2 = settings: concentration: 1 μM, replicates: in singlicate; n = 1
# DAPK3 = settings: concentration: 1 μM, replicates: in singlicate; n = 1
# DCAMKL1 = tested on: T2, DCAMKL1; settings: concentration: 1 μM, replicates: in singlicate; n = 1
# T2 construct: gene DCLK1
# DCAMKL2 = tested on: T3, DCAMKL2; settings: concentration: 1 μM, replicates: in singlicate; n = 1
# T3 construct: gene DCLK2
# DCAMKL3 = tested on: T4, DCAMKL3; settings: concentration: 1 μM, replicates: in singlicate; n = 1
# T4 construct: gene DCLK3
# DDR1 = settings: concentration: 1 μM, replicates: in singlicate; n = 1
# DDR2 = settings: concentration: 1 μM, replicates: in singlicate; n = 1
# DLK = tested on: T5, DLK; settings: concentration: 1 μM, replicates: in singlicate; n = 1
# T5 construct: gene MAP3K12
# DMPK2 = tested on: T6, DMPK2; settings: n = 1
# T6 construct: gene CDC42BPG
# DMPK = settings: concentration: 1 μM, replicates: in singlicate; n = 1
# DRAK1 = tested on: T7, DRAK1; settings: concentration: 1 μM, replicates: in singlicate; n = 1
# T7 construct: gene STK17A
# DRAK2 = tested on: T8, DRAK2; settings: concentration: 1 μM, replicates: in singlicate; n = 1
# T8 construct: gene STK17B
# DYRK1A = settings: concentration: 1 μM, replicates: in singlicate; n = 1
# [1] = concentration: 1 μM, replicates: in singlicate
# 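Note: KINOMEscan kinase panel screen.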
smiles,measurement,setting,value
CCn1c(-c2nonc2N)nc2c(C#CC(C)(C)O)ncc(OCCCCN)c21.O=C(O)C(F)(F)F.O=C(O)C(F)(F)F [GSK507274],%Inh,CSNK1G1,40%
same,%Inh,CSNK1G2,0%
same,%Inh,CSNK1G3,15%
same,%Inh,CSNK2A1,0%
same,%Inh,CSNK2A2,0%
same,%Inh,CTK,2%
same,%Inh,DAPK1,28%
same,%Inh,DAPK2,10%
same,%Inh,DAPK3,82%
same,%Inh,DCAMKL1,40%
same,%Inh,DCAMKL2,34%
same,%Inh,DCAMKL3,98.7%
same,%Inh,DDR1,0%
same,%Inh,DDR2,0%
same,%Inh,DLK,1%
same,%Inh,DMPK2; 1 µM,0%
same,%Inh,DMPK,0%
same,%Inh,DRAK1,0%
same,%Inh,DRAK2,2%
same,%Inh,DYRK1A,25%
O=C(Nc1cccc(-c2nn3ccccc3c2-c2ccnc(Nc3cccc(F)c3)n2)c1)c1c(F)ccc(F)c1Cl [GSK357952],%Inh,CSNK1G1,0%
same,%Inh,CSNK1G2,0%
same,%Inh,CSNK1G3,25%
same,%Inh,CSNK2A1,41%
same,%Inh,CSNK2A2,12%
same,%Inh,CTK,15%
same,%Inh,DAPK1,0%
same,%Inh,DAPK2,0%
same,%Inh,DAPK3,0%
same,%Inh,DCAMKL1,3%
same,%Inh,DCAMKL2,7%
same,%Inh,DCAMKL3,1%
same,%Inh,DDR1,100%
same,%Inh,DDR2,82%
same,%Inh,DLK,3%
same,%Inh,DMPK2; [1],19%
same,%Inh,DMPK,0%
same,%Inh,DRAK1,3%
same,%Inh,DRAK2,0%
same,%Inh,DYRK1A,6%
O=C(Nc1n[nH]c2cc(-c3ccoc3)ccc12)C1CC1 [SB-738481],%Inh,CSNK1G1,0%
same,%Inh,CSNK1G2,0%
same,%Inh,CSNK1G3,12%
same,%Inh,CSNK2A1,35%
same,%Inh,CSNK2A2,66%
same,%Inh,CTK,25%
same,%Inh,DAPK1,6%
same,%Inh,DAPK2,0%
same,%Inh,DAPK3,0%
same,%Inh,DCAMKL1,2%
same,%Inh,DCAMKL2,0%
same,%Inh,DCAMKL3,0%
same,%Inh,DDR1,0%
same,%Inh,DDR2,5%
same,%Inh,DLK,0%
same,%Inh,DMPK2; [1],24%
same,%Inh,DMPK,0%
same,%Inh,DRAK1,24%
same,%Inh,DRAK2,0%
same,%Inh,DYRK1A,61%
CNC(=O)c1ccccc1Nc1nc(Nc2ccc(N3CCOCC3)cc2)ncc1Cl.Cl [GSK1576028],%Inh,CSNK1G1,66%
same,%Inh,CSNK1G2,85%
same,%Inh,CSNK1G3,56%
same,%Inh,CSNK2A1,99.8%
same,%Inh,CSNK2A2,99.9%
same,%Inh,CTK,34%
same,%Inh,DAPK1,95%
same,%Inh,DAPK2,69%
same,%Inh,DAPK3,89%
same,%Inh,DCAMKL1,52%
same,%Inh,DCAMKL2,31%
same,%Inh,DCAMKL3,81%
same,%Inh,DDR1,95.1%
same,%Inh,DDR2,73%
same,%Inh,DLK,95%
same,%Inh,DMPK2; [1],25%
same,%Inh,DMPK,81%
same,%Inh,DRAK1,95.1%
same,%Inh,DRAK2,60%
same,%Inh,DYRK1A,94.4%
COC(=O)Nc1nc2cc(Oc3ccc(NC(=O)Nc4cc(C(F)(F)F)ccc4F)cn3)ccc2[nH]1.Cl.Cl [GW681170],%Inh,CSNK1G1,10%
same,%Inh,CSNK1G2,6%
same,%Inh,CSNK1G3,18%
same,%Inh,CSNK2A1,0%
same,%Inh,CSNK2A2,72%
same,%Inh,CTK,0%
same,%Inh,DAPK1,51%
same,%Inh,DAPK2,0%
same,%Inh,DAPK3,9%
same,%Inh,DCAMKL1,11%
same,%Inh,DCAMKL2,15%
same,%Inh,DCAMKL3,3%
same,%Inh,DDR1,100%
same,%Inh,DDR2,97.1%
same,%Inh,DLK,35%
same,%Inh,DMPK2; [1],0%
same,%Inh,DMPK,0%
same,%Inh,DRAK1,16%
same,%Inh,DRAK2,0%
same,%Inh,DYRK1A,0%
